# Pol kappa inh: qHTS for Inhibitors of Polymerase Kappa; 400,000 compounds, 0.53% hits; AID 588579, 2011; DNA polymerase kappa (Homo sapiens), Q9UBT6; Potency, µM (highest dose often 107 µM), inactives show at the highest dose activity, negative = inhibition, usual class: inhibitors; purified Pol kappa, fluorescent DNA synthesis assay, 10 min; also: potency is read from the fitted curve at half-maximal effect; % is scaled to controls: 0 for no effect and ±100 for the full control effect
#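 Inhibition of 10 nM Pol kappa is measured by a fluorescent read-out at 0 and 10 min following addition of 50 nM substrate (final), with a 15-min room-temperature compound preincubation.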
# POLB inh: qHTS Assay for Inhibitors of DNA Polymerase Beta; Potency, µM (doses to about 114 µM), inactives show at the highest dose activity change, negative = inhibition, actives largely listed as inhibitors; P06746; Pol beta primer extension/strand displacement, fluorescence kinetic; 340,000 compounds, 1.3% hits; also: potency is read from the fitted curve at half-maximal effect; % is scaled to controls: 0 for no effect and ±100 for the full control effect
#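 Homogeneous kinetic assay of primer extension and strand displacement by 10 nM Pol beta, preincubated 15 min at room temperature with compound before 50 nM substrate (final) was added. Read at 0 and 10 min; four-parameter Hill fit.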
# PI5P4K alpha inh: qHTS for Inhibitors of phosphatidylinositol 5-phosphate 4-kinase (PI5P4K) | Phosphatidylinositol 5-phosphate 4-kinase type-2 alpha (Homo sapiens), P48426 | PI5P4Kalpha enzyme, ADP-Glo luminescence, 60 min; hits give low values | max response, % | 330,000 compounds, 1.2% hits; active = max response of -50% or lower; inconclusive = between -30% and -50%; inactive = -30% or higher; also: value at the top dose of about 77 µM; % is scaled to controls: 0 for no effect and ±100 for the full control effect
# Target sequence (P48426 whole entry, looked up): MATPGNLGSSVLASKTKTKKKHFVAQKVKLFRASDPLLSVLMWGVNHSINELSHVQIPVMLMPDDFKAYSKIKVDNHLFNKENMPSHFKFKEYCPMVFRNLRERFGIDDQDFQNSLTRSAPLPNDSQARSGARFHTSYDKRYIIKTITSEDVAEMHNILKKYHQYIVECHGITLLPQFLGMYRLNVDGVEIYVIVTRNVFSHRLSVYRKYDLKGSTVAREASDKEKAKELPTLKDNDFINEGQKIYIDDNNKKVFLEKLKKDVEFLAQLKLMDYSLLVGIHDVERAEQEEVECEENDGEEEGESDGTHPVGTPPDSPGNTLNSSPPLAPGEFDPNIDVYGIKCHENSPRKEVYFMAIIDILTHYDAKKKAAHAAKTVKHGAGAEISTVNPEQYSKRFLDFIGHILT
#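 ADP-Glo luminescence end-point read after a 60 min room-temperature kinase reaction of PI5P4Kalpha plus substrate, initiated with ATP at 5 microM final. Buffer: 0.038 M HEPES pH 7.4, EGTA, 0.1% CHAPS, 5% DMSO.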
# Pol eta inh: qHTS for Inhibitors of Polymerase Eta; DNA polymerase eta (Homo sapiens), Q9Y253; recombinant Pol eta, fluorescent DNA replication assay; Potency, µM (highest dose often 114 µM), without a hit: at the top dose activity change, negative = inhibition, actives largely listed as inhibitors; 390,000 compounds, 1.2% hits; AID 588591, 2011; also: potency is read from the fitted curve at half-maximal effect; % is scaled to controls: 0 for no effect and ±100 for the full control effect
#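 Pol eta (10 nM) was preincubated with compounds for 15 min at room temperature, after which fluorescent replication substrate (50 nM final) was added to start the reaction. Fluorescence was read kinetically at 0 and 10 min.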
# FEN1 inh: qHTS Assay for the Inhibitors of Human Flap endonuclease 1 (FEN1). Potency, µM (series often up to 114 µM), for inactives: at the top dose activity change, negative = inhibition, hits mostly inhibitors. Recombinant FEN1 flap cleavage, fluorescence, 15 min. P39748. AID 588795, 2011. 390,000 compounds, 0.35% hits; also: potency is read from the fitted curve at half-maximal effect; % is scaled to controls: 0 for no effect and ±100 for the full control effect; nearly all actives have a fitted effect of over 65% in size
#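 Compounds are tested as a concentration series against 10 nM FEN1; after a 15 min room-temperature preincubation, 50 nM substrate starts cleavage, with plate reads at 0 and 15 min. Normalized responses are fitted by a Hill equation.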
# Pol iota inh: qHTS for Inhibitors of Polymerase Iota | Pol iota fluorescent replication assay, 10 min | Potency, µM (highest dose often 115 µM), for inactives: top-dose activity, negative = inhibition, actives largely listed as inhibitors | 390,000 compounds, 1% hits; also: potency is read from the fitted curve at half-maximal effect
#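 Fluorescent replication assay read twice, at 0 min and 10 min after adding 50 nM (final) substrate. Enzyme (10 nM) and compounds were first incubated 15 min at room temperature; enzyme-free buffer wells were negative controls.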
# * marks the source's active call; other numbers are inactive results; ? = inconclusive; nt = no result given; ! = not confirmed by another sample; [ ] = dose if it differs, or a comment. This is a sample that favours compounds with a hit; in the whole collection about 2.8% have one here. Unless noted, calls follow the shape of the dose curve; as a rule, active = well fitted curve in the direction sought with a large enough effect; inconclusive = small, poorly fitted or top-dose-only effect, or another doubt; inactive = no such curve, though single readings can be large; an effect the other way counts as inactive or inconclusive.
SMILES,Pol kappa inh,POLB inh,PI5P4K alpha inh,Pol eta inh,FEN1 inh,Pol iota inh
CCOC(=O)c1[nH]c(C)c(CCC(=O)NCc2ccc(OC(C)C)cc2)c1C,-4%[60.1 µM],22%,nt,-7%,-9%,-10%
COC(=O)CCCC1=CC2=CC(=O)C(C)(OC(=O)c3cccs3)C(=O)C2=CN1CCc1c[nH]c2ccccc12 (stereo unspecified),?,-15%,-29,-4%,-6%,50µM*
C=CCc1ccccc1OCCSc1nc(-c2ccccc2F)nc2cc(=O)[nH]n12,-39%,10µM*,nt,?,-6%,?
Cc1sc(C(C2C(=O)CC(C)(C)CC2=O)C2C(=O)CC(C)(C)CC2=O)cc1[N+](=O)[O-],-7%,-20%,?,-2%,?,16µM*
CC(C)CCNC(=O)CN(Cc1ccco1)C(=O)c1snc(C(N)=O)c1N,-1%,37%,-1,8%,-4%,63%
O=C(O)c1ccc(N2C(=O)CC(SC(=Nc3ccccc3)Nc3ccccc3)C2=O)cc1 (stereo unspecified),-3%,5%,-3,3%,-3%,15%
CC[n+]1c(/C=C/N(C)c2ccccc2)n(-c2ccccc2)c2ccc(-c3nc4ccccc4s3)cc21,21µM*,-20%,?,?,40µM*,136%
COCc1cc(O)c(O)c(O)c1-c1c(COC)cc(O)c(O)c1O,0.21µM*,nt,nt,nt,1.6µM*,2.8µM*
O=C(NNC(=O)c1cc2cc3ccccc3nc2s1)c1cccc(C(F)(F)F)c1,?,22µM*,-25,?,-11%,?
CCC1(C)Cc2nc(Cl)c(C#N)cc2CO1 (stereo unspecified),-7%,23%,4,-7%,19%,32%
O=C1NN(c2ccc(F)cc2)C(=O)/C1=C/c1cccs1,-29%,2%,-11,13%,2%,71%
Cc1ccc(NC(=O)Cn2c(=O)oc3ccccc32)cc1Cl,-23%,40µM*,-1,0%,-10%,92%
CS(=O)(=O)c1ccc2nc(NC(=O)c3ccc(=O)[nH]c3)sc2c1,-17%,-21%,-27,50µM*,-5%,50µM*
c1ccc2c(-c3cncc4ccccc34)cncc2c1,-1%,nt,-73*,-1%,-4%,32%
O=C1/C(=C/c2cccc(F)c2)Oc2cc(O)ccc21,-16%,31%,-28,-4%,-9%,31%
CCOC(=O)c1[nH]c(C)c(C(=O)/C=C/c2ccc(C(=O)O)cc2)c1C,-14%,39%,2,22µM*,1%,-14%
COc1ccc(OCC(=O)OCc2cc(=O)n3nc(C4CCCCC4)sc3n2)cc1,-27%,45µM*,nt,-28%,-24%,?
CC(=O)OCCCNc1cc(SCc2ccco2)c2nonc2c1[N+](=O)[O-],13µM*,14µM*,-51*,22µM*,56µM*,3.2µM*
O=C(O)c1ccc(CN2C(=O)c3cccc4c([N+](=O)[O-])ccc(c34)C2=O)cc1,-6%,?,-5,22µM*,-8%,?
CCOC(=O)C(=C1Nc2ccccc2N1)n1c(-c2cccnc2)nc2ccccc21,nt,nt,-3,nt,nt,nt
Cc1[nH]c(=O)c(C(=O)/C=C/c2ccccc2F)c2c1CCCC2,-9%,-1%,nt,?,-4%,18µM*
COc1ccc(/C=C2/SC(=O)N(CCC(=O)Nc3ccc(S(=O)(=O)Nc4nccs4)cc3)C2=O)cc1,-12%,22µM*,?,32µM*,?,?
CN(C)c1ccc(/C=C/c2cc3ccccc3c[n+]2C)cc1,-38%,nt,nt,nt,?,?
O=C(N/N=C/c1cccnc1)c1ccc(NC(=O)c2ccc(Cl)cc2)cc1,0%,2%,-13,-22%,2%,121%
Clc1nc(Cl)nc(-c2cn(-c3ccccc3)c3ccccc23)n1,7%,20µM*,-12,-9%,-2%,-25%
CCCCN(CCCC)S(=O)(=O)c1ccc(NC(=O)Cc2cccs2)cc1,?,?,nt,79µM*,-14%,50µM*

# Screening results (PubChem BioAssay)
